# In the supplement of paper PMC10849652:
# The full data set covers some 8,800 targets. This sample favours those with a hit. About 0.5% of all pairs of compound and target were hits. A number with no mark means an inactive call.
# Experiments:
# Assay in all cases: log2 fold change, soluble protein after heating vs DMSO (PISA); higher = thermal stabilisation; K562 lysate, 10 uM; active = over 0.2 and 3.5 SD of the protein, either way, in both replicates (recomputed)
# nilotinib = compound: Cc1cn(-c2cc(NC(=O)c3ccc(C)c(Nc4nccc(-c5cccnc5)n4)c3)cc(C(F)(F)F)c2)cn1 [nilotinib]
# How it was run: (§1)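 To prepare the extract, K562 pellets were dounce-homogenised in PBS pH 7.4 with 1 mM MgCl2, giving crude material at 1 mg/mL protein. This was treated with 10 μM compound for 30 min, then heated in aliquots for 3 min over 48°C-58°C before pooling and addition of NP-40 to 0.5% at 4°C. Centrifugation at 21,000xg for 90 min left soluble protein in the supernatant, which TMTpro 16plex LC-MS/MS quantified with equalised channel sums. Results are log-two fold changes in thermal stability compared with solvent controls, from duplicates.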
# [1] = compound: Cc1nc(Nc2n[nH]c3c2CN(C(=O)N[C@H](CN(C)C)c2ccccc2)C3(C)C)c2sccc2n1
# How it was run: as §1
# dasatinib = compound: Cc1nc(Nc2ncc(C(=O)Nc3c(C)cccc3Cl)s2)cc(N2CCN(CCO)CC2)n1 [dasatinib]
# How it was run: as §1
# [2] = compound: Cc1ncc(-c2ccnc(Nc3ccc(S(C)(=O)=O)cc3)n2)n1C(C)C
# How it was run: as §1
# [3] = compound: Cn1cc(-c2ccc3c(c2)CCN3C(=O)Cc2cccc(C(F)(F)F)c2)c2c(N)ncnc21
# How it was run: as §1
# quisinostat = compound: Cn1cc(CNCC2CCN(c3ncc(C(=O)NO)cn3)CC2)c2ccccc21 [quisinostat]
# How it was run: as §1
# tipifarnib = compound: Cn1cncc1[C@@](N)(c1ccc(Cl)cc1)c1ccc2c(c1)c(-c1cccc(Cl)c1)cc(=O)n2C [tipifarnib]
# How it was run: as §1
# [4] = compound: NC(=O)Nc1cc(-c2cccc(F)c2)sc1C(=O)N[C@H]1CCCNC1
# How it was run: as §1
# [5] = compound: NC(=O)c1cnc(N[C@@H]2CCCC[C@@H]2N)nc1Nc1cccc(-n2nccn2)c1
# How it was run: as §1
# [6] = compound: NC1(c2ccc(-c3nc4ccn5c(=O)[nH]nc5c4cc3-c3ccccc3)cc2)CCC1
# How it was run: as §1
# vorinostat = compound: O=C(CCCCCCC(=O)Nc1ccccc1)NO [vorinostat]
# How it was run: as §1
# silmitasertib = compound: O=C(O)c1ccc2c(c1)nc(Nc1cccc(Cl)c1)c1ccncc12 [silmitasertib]
# How it was run: as §1
# [7] = compound: O=C1NC(=O)C(c2cnc3ccccn23)=C1c1cn2c3c(cc(F)cc13)CN(C(=O)N1CCCCC1)CC2
# How it was run: as §1
# [8] = compound: NCC(=O)Nc1ccc(-n2nc(C(F)(F)F)cc2-c2ccc3c(ccc4ccccc43)c2)cc1
# How it was run: as §1
# entospletinib = compound: c1cn2cc(-c3ccc4cn[nH]c4c3)nc(Nc3ccc(N4CCOCC4)cc3)c2n1 [entospletinib]
# How it was run: as §1
# UniProt Q71SY5, sequence (Q71SY5 whole entry, looked up): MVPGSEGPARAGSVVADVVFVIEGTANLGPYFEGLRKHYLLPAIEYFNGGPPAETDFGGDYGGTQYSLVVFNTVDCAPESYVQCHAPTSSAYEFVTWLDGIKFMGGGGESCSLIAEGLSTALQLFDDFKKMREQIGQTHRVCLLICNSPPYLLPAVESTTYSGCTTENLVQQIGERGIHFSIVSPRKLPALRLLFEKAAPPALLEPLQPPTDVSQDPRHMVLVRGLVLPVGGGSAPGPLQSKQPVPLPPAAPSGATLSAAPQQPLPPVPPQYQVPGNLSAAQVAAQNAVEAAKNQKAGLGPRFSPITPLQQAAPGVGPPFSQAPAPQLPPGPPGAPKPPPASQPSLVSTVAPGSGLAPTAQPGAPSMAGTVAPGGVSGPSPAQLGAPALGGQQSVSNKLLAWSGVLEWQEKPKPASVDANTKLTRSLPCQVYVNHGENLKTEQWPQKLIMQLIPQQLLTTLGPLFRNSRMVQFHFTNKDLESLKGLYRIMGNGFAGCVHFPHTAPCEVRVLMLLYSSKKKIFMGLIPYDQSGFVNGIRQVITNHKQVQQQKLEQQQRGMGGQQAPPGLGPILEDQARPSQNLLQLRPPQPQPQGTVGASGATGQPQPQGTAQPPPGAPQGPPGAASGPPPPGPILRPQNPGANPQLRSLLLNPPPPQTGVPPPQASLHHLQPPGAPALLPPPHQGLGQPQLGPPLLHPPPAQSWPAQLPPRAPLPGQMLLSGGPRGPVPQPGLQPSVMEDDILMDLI
# UniProt P10620, sequence (P10620 whole entry, looked up): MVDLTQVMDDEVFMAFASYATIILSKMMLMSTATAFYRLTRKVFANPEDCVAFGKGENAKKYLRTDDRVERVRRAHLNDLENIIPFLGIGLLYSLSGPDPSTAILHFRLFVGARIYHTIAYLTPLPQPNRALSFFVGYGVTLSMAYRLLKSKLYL
# UniProt Q07866, sequence (Q07866 whole entry, looked up): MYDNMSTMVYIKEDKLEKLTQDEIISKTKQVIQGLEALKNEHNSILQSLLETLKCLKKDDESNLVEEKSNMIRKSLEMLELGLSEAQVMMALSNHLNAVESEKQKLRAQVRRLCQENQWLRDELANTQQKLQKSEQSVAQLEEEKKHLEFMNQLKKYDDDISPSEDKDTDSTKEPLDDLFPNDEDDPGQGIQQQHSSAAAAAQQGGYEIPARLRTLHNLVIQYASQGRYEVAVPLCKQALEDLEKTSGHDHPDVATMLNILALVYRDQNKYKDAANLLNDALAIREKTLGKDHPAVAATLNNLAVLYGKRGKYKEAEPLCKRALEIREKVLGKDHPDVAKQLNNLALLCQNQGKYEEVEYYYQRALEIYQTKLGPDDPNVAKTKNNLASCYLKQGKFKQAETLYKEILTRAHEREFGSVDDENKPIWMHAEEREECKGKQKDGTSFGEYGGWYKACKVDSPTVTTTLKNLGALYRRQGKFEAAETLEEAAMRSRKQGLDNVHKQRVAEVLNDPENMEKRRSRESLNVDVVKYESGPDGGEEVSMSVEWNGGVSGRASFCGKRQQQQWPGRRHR
# UniProt Q9UMN6, sequence (Q9UMN6 whole entry, looked up): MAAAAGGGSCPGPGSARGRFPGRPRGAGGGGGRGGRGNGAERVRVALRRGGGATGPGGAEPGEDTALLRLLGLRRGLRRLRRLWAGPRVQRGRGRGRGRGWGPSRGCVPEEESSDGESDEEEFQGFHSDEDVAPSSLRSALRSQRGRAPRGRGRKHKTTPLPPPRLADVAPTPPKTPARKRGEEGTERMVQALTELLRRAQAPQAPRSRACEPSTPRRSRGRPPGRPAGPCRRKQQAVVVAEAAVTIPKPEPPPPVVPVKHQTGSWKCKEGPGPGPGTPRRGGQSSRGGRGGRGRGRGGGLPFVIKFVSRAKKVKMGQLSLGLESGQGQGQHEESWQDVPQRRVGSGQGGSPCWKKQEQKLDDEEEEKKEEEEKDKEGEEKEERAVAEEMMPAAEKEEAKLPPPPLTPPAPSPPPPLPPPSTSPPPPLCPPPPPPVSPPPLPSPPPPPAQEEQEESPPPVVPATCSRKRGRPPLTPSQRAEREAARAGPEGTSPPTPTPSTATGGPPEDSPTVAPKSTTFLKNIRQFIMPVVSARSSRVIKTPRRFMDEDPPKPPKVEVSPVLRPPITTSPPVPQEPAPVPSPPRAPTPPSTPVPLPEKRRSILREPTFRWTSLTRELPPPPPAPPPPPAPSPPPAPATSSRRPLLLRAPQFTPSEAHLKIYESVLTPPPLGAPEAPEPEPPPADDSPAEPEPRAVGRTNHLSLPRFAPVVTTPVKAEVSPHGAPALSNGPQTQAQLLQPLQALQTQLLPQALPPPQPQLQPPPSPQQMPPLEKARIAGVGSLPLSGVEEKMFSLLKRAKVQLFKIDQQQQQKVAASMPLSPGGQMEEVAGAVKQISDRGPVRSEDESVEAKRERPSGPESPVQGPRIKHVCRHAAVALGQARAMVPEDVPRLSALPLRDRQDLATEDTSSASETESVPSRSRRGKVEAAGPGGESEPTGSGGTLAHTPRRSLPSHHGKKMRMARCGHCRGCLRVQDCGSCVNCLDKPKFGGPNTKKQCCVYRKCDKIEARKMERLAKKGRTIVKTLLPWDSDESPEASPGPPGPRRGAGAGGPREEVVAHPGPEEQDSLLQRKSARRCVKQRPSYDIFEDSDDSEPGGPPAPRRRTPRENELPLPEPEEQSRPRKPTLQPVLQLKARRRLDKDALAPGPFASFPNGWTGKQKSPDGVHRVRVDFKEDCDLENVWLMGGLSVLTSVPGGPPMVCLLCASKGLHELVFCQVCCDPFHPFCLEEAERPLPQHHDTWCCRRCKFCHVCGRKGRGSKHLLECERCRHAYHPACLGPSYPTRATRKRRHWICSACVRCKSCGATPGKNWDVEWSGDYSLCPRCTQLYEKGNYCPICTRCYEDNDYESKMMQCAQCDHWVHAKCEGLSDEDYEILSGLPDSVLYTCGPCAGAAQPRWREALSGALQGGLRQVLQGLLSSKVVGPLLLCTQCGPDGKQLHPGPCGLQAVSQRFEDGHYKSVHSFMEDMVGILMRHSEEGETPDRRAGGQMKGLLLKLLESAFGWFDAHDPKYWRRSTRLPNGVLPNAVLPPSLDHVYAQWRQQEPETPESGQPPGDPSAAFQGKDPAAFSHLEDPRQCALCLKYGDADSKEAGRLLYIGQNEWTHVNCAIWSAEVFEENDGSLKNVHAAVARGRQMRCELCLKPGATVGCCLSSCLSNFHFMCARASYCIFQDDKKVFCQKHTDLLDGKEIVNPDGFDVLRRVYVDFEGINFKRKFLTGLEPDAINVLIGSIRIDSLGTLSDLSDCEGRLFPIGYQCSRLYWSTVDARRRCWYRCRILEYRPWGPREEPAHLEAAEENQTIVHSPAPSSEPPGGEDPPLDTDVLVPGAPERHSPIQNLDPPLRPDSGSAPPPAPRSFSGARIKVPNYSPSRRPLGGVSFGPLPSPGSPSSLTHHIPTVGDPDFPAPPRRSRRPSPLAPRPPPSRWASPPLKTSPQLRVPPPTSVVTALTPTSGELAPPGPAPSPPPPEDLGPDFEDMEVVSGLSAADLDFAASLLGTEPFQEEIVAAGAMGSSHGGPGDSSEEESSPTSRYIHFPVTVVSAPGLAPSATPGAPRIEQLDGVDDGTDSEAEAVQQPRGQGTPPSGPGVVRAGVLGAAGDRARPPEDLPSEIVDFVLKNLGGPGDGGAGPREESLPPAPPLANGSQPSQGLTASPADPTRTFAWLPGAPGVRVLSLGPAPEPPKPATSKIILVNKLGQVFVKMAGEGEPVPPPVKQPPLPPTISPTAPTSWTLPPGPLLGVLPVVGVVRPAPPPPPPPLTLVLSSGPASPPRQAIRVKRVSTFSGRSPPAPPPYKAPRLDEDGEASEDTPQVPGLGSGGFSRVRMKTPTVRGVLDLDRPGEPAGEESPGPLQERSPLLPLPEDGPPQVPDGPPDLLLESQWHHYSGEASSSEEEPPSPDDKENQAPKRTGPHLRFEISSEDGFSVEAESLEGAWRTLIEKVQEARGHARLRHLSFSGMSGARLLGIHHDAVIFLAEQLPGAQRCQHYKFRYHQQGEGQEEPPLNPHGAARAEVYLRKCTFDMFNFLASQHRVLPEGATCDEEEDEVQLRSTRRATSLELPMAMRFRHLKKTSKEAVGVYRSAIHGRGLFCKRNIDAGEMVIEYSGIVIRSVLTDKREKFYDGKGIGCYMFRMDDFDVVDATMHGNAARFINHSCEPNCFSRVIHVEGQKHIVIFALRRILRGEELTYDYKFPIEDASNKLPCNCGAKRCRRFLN
# UniProt Q5SRI9, sequence (Q5SRI9 whole entry, looked up): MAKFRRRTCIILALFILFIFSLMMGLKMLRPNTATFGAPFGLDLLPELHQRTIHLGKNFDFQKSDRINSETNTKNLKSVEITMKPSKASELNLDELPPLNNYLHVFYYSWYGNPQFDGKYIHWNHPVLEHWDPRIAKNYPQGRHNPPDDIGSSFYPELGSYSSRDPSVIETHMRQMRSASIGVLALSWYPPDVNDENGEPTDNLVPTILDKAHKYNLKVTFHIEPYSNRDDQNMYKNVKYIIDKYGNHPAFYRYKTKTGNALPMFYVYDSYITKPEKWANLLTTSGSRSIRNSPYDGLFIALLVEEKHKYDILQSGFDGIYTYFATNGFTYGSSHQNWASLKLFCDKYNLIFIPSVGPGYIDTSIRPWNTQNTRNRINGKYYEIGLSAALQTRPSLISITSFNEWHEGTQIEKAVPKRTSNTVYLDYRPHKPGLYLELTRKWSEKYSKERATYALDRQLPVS
# UniProt Q9H204, sequence (Q9H204 whole entry, looked up): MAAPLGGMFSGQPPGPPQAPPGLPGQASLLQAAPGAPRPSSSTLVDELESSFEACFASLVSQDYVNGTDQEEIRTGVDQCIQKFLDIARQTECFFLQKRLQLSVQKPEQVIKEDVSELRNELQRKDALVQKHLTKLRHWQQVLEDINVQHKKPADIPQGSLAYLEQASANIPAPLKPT
# UniProt O14880, sequence (O14880 whole entry, looked up): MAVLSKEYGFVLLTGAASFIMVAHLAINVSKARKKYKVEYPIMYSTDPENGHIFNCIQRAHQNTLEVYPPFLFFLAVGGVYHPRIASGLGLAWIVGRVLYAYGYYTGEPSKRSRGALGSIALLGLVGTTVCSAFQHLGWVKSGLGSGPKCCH
Target,log2 fold change (nilotinib),log2 fold change [1],log2 fold change (dasatinib),log2 fold change [2],log2 fold change [3],log2 fold change (quisinostat),log2 fold change (tipifarnib),log2 fold change [4],log2 fold change [5],log2 fold change [6],log2 fold change (vorinostat),log2 fold change (silmitasertib),log2 fold change [7],log2 fold change [8],log2 fold change (entospletinib)
MCUB (UniProt Q9NWR8),-0.142,0.119,0.075,-0.12,0.122,-0.262,-0.112,0.143,-0.008,-0.014,0.129,0.057,0.027,–,–
KSR1 (UniProt Q8IVT5),0,-0.04,-0.106,0.056,0.057,-0.015,-0.116,0.069,0.051,0.003,-0.49 (active),0.081,0.031,0.029,-0.025
MED25 isoform 3 (UniProt Q71SY5),0.132,0.026,-0.039,0.097,-0.017,-0.008,-0.024,0.029,-0.013,-0.073,-0.294 (active),0.021,0.024,–,0.127
MGST3 (UniProt O14880),0.024,0.016,0.029,-0.019,-0.062,0.016,-0.014,0.009,-0.013,-0.031,0.128,0,0.033,-0.025,0.041
LLGL1 (UniProt Q15334),0,0.149,-0.011,0.052,0.016,-0.046,-0.077,0.159,0.053,0.075,-0.524 (active),0.077,-0.046,0.078,0.042
MGST1 (UniProt P10620),0.033,-0.002,-0.012,-0.017,0.014,-0.029,0.02,0.085,-0.007,-0.012,0.037,-0.013,0.031,-0.013,-0.01
LARS (UniProt Q9P2J5),0.012,0.003,-0.065,-0.012,0.038,-0.005,-0.006,0.034,0,-0.024,-0.399 (active),0.052,-0.003,-0.021,0.012
MAP4K4 isoform 3 (UniProt O95819),-0.108,0.03,-0.103,0.002,0.006,-0.103,0.038,0.27 (active),0.02,-0.032,-0.145,0.045,–,0.041,0.178
MME (UniProt P08473),-0.09,0.082,-0.513 (active),0.021,0.104,-0.02,-0.031,0.085,0.061,-0.014,0.096,-0.033,-0.038,–,–
MRPL19 (UniProt P49406),0.001,-0.015,-0.039,-0.004,0.005,-0.055,0.033,0.024,-0.018,-0.044,-0.311 (active),0.012,0.027,0,-0.054
L3HYPDH (UniProt Q96EM0),0.019,0.015,0.073,0.001,-0.003,-0.053,-0.002,0.033,0.015,0.009,-0.31 (active),0,-0.02,0.023,-0.005
MAST4 (UniProt O15021),-0.078,0.114,0.001,0.08,0.04,0.104,0.012,0.073,0.021,0.059,-0.381,0.281,-0.025,-0.073,0.018
KIF11 (UniProt P52732),-0.016,0.003,-0.021,-0.018,0.034,-0.022,-0.007,0.006,0,0,-0.252 (active),0.016,-0.033,-0.013,0.001
MED28 (UniProt Q9H204),0.053,0.053,-0.004,0.053,-0.006,-0.007,0.015,-0.013,-0.005,-0.014,-0.219,0.003,0.09,–,–
MORC2 (UniProt Q9Y6X9),-0.012,-0.02,-0.046,0.006,0.051,-0.05,0.024,0.049,0.028,-0.001,-0.328 (active),0.103,-0.015,0.014,0.013
LRRIQ1 (UniProt Q96JM4),–,–,–,–,–,-0.518,–,0.242,0.019,–,–,–,0.754 (active),0.056,–
KLC1 isoform 10 (UniProt Q07866),–,–,–,–,–,–,–,–,–,-0.159,-0.144,-0.165,–,–,-0.171
MAPKAP1 (UniProt Q9BPZ7),0.105,-0.118,-0.085,0.083,-0.003,-0.087,-0.056,0.042,–,-0.093,-0.111,0.187,-0.018,–,-0.157
MANEA (UniProt Q5SRI9),–,–,-0.003,–,0.046,0.046,–,0.05,0.01,-0.044,0.217,-0.103,-0.047,0,0.055
KMT2B (UniProt Q9UMN6),–,–,0.013,–,0.108,0.346,–,-0.047,–,0.122,0.531,-0.76 (active),0.211,–,0.116
MBTPS1 (UniProt Q14703),–,–,0.106,–,-0.101,-0.053,–,0.026,–,-0.045,0.116,-0.023,-0.044,0.17,0.094
LSM11 (UniProt P83369),–,–,0.266,–,-0.049,-0.114,–,0.049,–,-0.037,-0.027,0.194,0.014,0.233,-0.02
KIFC3 isoform 6 (UniProt Q9BVG8),–,–,-0.055,–,-0.146,-0.189,–,0.079,–,-0.213,-0.025,-0.124,0.119,0.03,-0.063
MAP4K2 (UniProt Q12851),–,–,0.511,–,0.123,-0.193,–,0.965 (active),0.159,-0.062,-0.263,0.064,-0.104,0.03,0.15
